Data taken from PubChem BioAssay.
Unmarked numbers belong to inactive results. A call without a number means that no potency is given here. For some assays here: Potency and affinity values are given separately. Calls of active or inactive are those of the source. Unless noted, no rule for the calls is given here.

Legend:
[1] = antimalarial activity against Dd2 strain (AID 2302;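 active = growth inhibition above 50% at the single 2 µM test dose, taken to imply half-maximal potency below 2 µM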); details: P. falciparum Dd2 in RBCs, LDH growth readout, 72 h; at 2 µM; stronger effect = higher value
[2] = HepG2 cytotoxicity, primary screen, cytotoxicity control for P. falciparum antimalarial project, cell-based, ATP luminescence (AID 2303;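 active = inhibition above 50%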); details: HepG2 viability, 24-48 h, at 10 µM, stronger effect = higher value
[3] = biological target: L-lactate dehydrogenase (Plasmodium falciparum (isolate CDC / Honduras)) (UniProt Q27743); assay: PfLDH activity inhibition – cell lysate, 3D7 strain, counter-screen for P. falciparum growth inhibition project (AID 2304); details: P. falciparum 3D7 crude extract, LDH APAD/NBT absorbance; at 2 µM; stronger effect = higher value
[4] = inhibition of 3D7 malaria parasite growth – strain 3D7 (AID 2306); details: P. falciparum 3D7 erythrocytic growth, LDH absorbance, 72 h; at 2 µM; stronger effect = higher value
[5] = biological target: Calcium-dependent protein kinase 1 (Plasmodium falciparum (isolate 3D7)) (UniProt P62344); assay: PfCDPK1 kinase inhibitors, biochemical, TCAMS library (AID 1159585; cut-off not given, nearly all actives have IC50 up to about 0.98 µM;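 also: inhibitors leave more ATP so luminescence rises with inhibition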); details: recombinant PfCDPK1, Kinase-Glo ATP depletion luminescence
[6] = biological target: Plasmodium falciparum protein kinase 6 (PK6, PF3D7_1337100) (UniProt Q8IDW1); assay: PfPK6 kinase inhibitors, biochemical, TCAMS library (AID 1159586); details: recombinant PfPK6, Kinase-Glo ATP depletion luminescence
[7] = biological target: Protein kinase 7 (PK7), Plasmodium falciparum 3D7 (PF3D7_0213400) (UniProt Q7YTF7); assay: inhibition of Plasmodium PK7 catalytic activity – biochemical, TCAMS antimalarial set, Kinase-Glo luminescence (AID 1159587); details: recombinant PfPK7, Kinase-Glo ATP depletion luminescence
[8] = biological target: Calcium-dependent protein kinase 4 (Plasmodium falciparum (isolate 3D7)) (UniProt Q8IBS5); assay: PfCDPK4 kinase inhibitors, biochemical, TCAMS library (AID 1159588; cut-off not given, nearly all actives have IC50 up to about 0.91 µM); details: recombinant PfCDPK4, Kinase-Glo ATP depletion luminescence
Calcium-dependent protein kinase 4 (Plasmodium falciparum (isolate 3D7)), sequence (Q8IBS5 whole entry, looked up): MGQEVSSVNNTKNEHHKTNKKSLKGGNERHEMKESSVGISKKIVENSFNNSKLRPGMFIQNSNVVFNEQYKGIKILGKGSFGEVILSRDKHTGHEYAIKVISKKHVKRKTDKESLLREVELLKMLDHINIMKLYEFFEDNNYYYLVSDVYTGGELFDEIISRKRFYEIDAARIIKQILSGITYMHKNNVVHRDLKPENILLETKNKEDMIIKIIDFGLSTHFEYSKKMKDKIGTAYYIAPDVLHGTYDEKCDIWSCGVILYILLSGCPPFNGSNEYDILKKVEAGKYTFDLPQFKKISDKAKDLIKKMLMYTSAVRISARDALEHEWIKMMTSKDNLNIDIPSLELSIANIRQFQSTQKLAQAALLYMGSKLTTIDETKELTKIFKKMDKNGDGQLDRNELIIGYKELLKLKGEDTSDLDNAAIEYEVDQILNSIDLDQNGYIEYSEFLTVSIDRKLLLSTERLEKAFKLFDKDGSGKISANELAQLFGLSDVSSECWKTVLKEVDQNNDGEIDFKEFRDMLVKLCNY

Plasmodium falciparum protein kinase 6 (PK6, PF3D7_1337100), sequence (Q8IDW1 1-305): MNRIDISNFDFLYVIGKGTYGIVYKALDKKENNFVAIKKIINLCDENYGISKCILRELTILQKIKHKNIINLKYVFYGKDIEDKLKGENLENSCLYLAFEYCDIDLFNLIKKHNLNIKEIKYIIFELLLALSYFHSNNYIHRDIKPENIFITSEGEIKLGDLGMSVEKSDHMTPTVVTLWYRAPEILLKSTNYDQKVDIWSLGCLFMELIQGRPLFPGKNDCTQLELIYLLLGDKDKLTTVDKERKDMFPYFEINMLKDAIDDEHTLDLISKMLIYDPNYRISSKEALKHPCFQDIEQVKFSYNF
Calcium-dependent protein kinase 1 (Plasmodium falciparum (isolate 3D7)), sequence (P62344 whole entry, looked up): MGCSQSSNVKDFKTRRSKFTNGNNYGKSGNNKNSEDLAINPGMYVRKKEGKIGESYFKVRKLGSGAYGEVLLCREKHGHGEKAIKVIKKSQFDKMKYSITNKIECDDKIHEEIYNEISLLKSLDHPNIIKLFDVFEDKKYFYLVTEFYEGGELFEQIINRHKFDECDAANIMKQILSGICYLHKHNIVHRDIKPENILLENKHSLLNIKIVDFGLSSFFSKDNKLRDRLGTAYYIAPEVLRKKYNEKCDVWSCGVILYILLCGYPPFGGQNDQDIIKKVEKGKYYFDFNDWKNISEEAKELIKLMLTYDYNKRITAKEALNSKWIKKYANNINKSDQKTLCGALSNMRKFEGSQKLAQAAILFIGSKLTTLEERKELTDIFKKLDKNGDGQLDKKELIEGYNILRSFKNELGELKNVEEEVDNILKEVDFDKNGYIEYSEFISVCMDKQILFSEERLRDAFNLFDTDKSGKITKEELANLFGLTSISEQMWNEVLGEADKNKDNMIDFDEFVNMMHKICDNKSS
L-lactate dehydrogenase (Plasmodium falciparum (isolate CDC / Honduras)), sequence (Q27743 whole entry, looked up): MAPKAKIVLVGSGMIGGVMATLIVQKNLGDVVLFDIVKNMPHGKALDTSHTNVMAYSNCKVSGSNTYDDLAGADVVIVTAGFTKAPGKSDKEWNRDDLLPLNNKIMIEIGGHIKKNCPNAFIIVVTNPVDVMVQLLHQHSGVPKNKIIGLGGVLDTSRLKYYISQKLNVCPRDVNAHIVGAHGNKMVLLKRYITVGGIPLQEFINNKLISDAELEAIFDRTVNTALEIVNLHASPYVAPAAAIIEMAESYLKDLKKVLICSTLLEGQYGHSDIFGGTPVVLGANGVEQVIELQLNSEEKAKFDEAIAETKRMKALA
Protein kinase 7 (PK7), Plasmodium falciparum 3D7 (PF3D7_0213400), sequence (Q7YTF7 1-343): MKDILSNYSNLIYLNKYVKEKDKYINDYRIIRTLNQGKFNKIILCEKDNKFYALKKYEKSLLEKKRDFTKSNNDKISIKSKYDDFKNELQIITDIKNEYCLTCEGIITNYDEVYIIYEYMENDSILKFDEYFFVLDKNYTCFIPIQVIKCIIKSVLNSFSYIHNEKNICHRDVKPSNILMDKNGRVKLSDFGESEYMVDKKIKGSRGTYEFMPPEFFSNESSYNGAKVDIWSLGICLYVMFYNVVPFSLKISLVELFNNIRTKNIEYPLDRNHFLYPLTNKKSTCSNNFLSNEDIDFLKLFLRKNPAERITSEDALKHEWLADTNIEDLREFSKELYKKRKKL

| SMILES | growth inhibition [1] | inhibition [2] | inhibition [3] | growth inhibition [4] | outcome [5] | outcome [6] | outcome [7] | outcome [8] |
| --- | --- | --- | --- | --- | --- | --- | --- | --- |
| CCCc1cc(NCC)nc(Nc2ccc(F)cc2)n1 | 36% | 16% | -1% | 86% (active) | inactive | inactive | inactive | inactive |
| CNCCNCc1ccc(-c2cccc(-c3nc4ccc(F)cc4[nH]3)c2)cc1 | 1% | 10% | -1% | 93% (active) | inactive | inactive | inactive | inactive |
| COc1ccc(NC(=O)/C=C/c2ccccc2Cl)cc1OCCN1CCC(NCc2cccnc2)CC1 | 88% (active) | 12% | 1% | 101% (active) | inactive | inactive | inactive | inactive |
| O=C(C=Cc1cn(-c2ccccc2)nc1-c1ccccc1)N1CCN(c2ccncc2)CC1 | 20% | 11% | 2% | 90% (active) | inactive | inactive | inactive | inactive |
| O=C(Nc1nc2cc(S(=O)(=O)NCc3ccc(Cl)c(Cl)c3)ccc2n1CCCn1ccnc1)c1ccc(Cl)cc1 | 44% | -12% | 4% | 101% (active) | inactive | inactive | inactive | inactive |
| Cn1nccc1C(=O)NCCNCc1cccc(-c2ccc(-c3nc4ccc(C(F)(F)F)cc4[nH]3)s2)c1 | 99% (active) | 36% | -6% | 100% (active) | inactive | inactive | inactive | inactive |
| Cc1cc(Nc2ccc(Cl)cc2)n2nc(C(F)(F)F)nc2n1 | 95% (active) | 5% | -1% | 97% (active) | inactive | inactive | inactive | inactive |
| COc1ccc(OCC(O)CN(Cc2ccccc2OC)C(=O)Nc2ccc(Br)cc2)cc1 (stereo not given) | 2% | 8% | 0% | 97% (active) | inactive | inactive | inactive | inactive |
| N#Cc1ccc(N2CCN(Cc3cccc(-c4cccc(-c5nc6ccc(C(F)(F)F)cc6[nH]5)c4)c3)CC2)nc1 | 50% (active) | 15% | 6% | 99% (active) | inactive | inactive | inactive | inactive |
| CC1CC(NCCCNc2cc(=O)c3ccccc3[nH]2)c2c(Cl)c(Cl)cc(Cl)c21 (stereo not given) | 52% (active) | 6% | 2% | 87% (active) | inactive | inactive | inactive | inactive |
| O=C(Nc1ccc(OC2CCN(Cc3ccsc3)C2)c(Cl)c1)c1ccsc1 (stereo not given) | 70% (active) | 4% | 0% | 85% (active) | inactive | inactive | inactive | inactive |
| O=C1C=Cc2ccccc2/C1=C/c1sc(=NCc2ccccc2)n(Cc2ccccc2)c1O | 98% (active) | 0% | -7% | 98% (active) | inactive | inactive | inactive | inactive |
| CCCc1cc(N2CCC(N3CCCC3)CC2)nc(Nc2ccc(Cl)cc2)n1 | 9% | 29% | -2% | 96% (active) | inactive | inactive | inactive | inactive |
| Cc1cccc2[nH]c(-c3cccc(-c4ccc(NC(=O)Cc5ccon5)cc4)c3)nc12 | 38% | 34% | 2% | 87% (active) | inactive | inactive | inactive | inactive |
| CS(=O)(=O)c1cc2c(Nc3ccc(N4CCOCC4)cc3)c(C(N)=O)cnc2cc1Br | 89% (active) | -18% | -2% | 101% (active) | inactive | inactive | inactive | inactive |
| COc1cccc2c(NN=Cc3ccccc3F)ccnc12 | 37% | 6% | 1% | 96% (active) | inactive | inactive | inactive | inactive |
| OC1CCN(c2cc(-c3ccccn3)nc(-c3ccccn3)n2)CC1 | 97% (active) | 43% | -2% | 83% (active) | inactive | inactive | inactive | inactive |
| COc1ccc(C2CC(=O)C3=C(C2)NC(C)=C(C(=O)OC2CCCC2)C3c2cccc(O)c2)cc1 (stereo not given) | 83% (active) | -6% | -2% | 88% (active) | inactive | inactive | inactive | inactive |
| CN=C(N)c1ccc(NC(=O)Nc2ccc(C(N)=NC)cc2)cc1 | 71% (active) | -5% | -2% | 84% (active) | inactive | inactive | inactive | inactive |
| COc1ccc(CN2CCCC(C(=O)c3ccc(C(F)(F)F)cc3)C2)c(O)c1 (stereo not given) | 88% (active) | -2% | -3% | 98% (active) | inactive | inactive | inactive | inactive |

| SMILES | growth inhibition [1] | inhibition [2] | inhibition [3] | growth inhibition [4] | outcome [5] | outcome [6] | outcome [7] | outcome [8] |
| --- | --- | --- | --- | --- | --- | --- | --- | --- |
| Cc1cc(N2Cc3ccccc3C2)nc(Nc2ccc(S(=O)(=O)N3CCOCC3)cc2)n1 | 85% (active) | 13% | 0% | 101% (active) | inactive | inactive | inactive | inactive |
| CCc1c(CCNCCCCCCNCCc2ccc([N+](=O)[O-])cc2)ccc(O)c1O | 23% | 5% | -1% | 94% (active) | inactive | inactive | inactive | inactive |
| CN(C)CCNC(=O)c1ccc2c(c1)n(C1CCN(S(=O)(=O)c3ccc(-c4ccccc4)cc3)CC1)c(=O)n2CC1CCCCC1 | 66% (active) | 47% | -2% | 100% (active) | inactive | inactive | inactive | inactive |
| COc1ccc(CN2CCCN(Cc3cccc(NC(=O)c4ccc(-c5ccccc5)cc4)c3)CC2)cc1 | 24% | 37% | 1% | 94% (active) | inactive | inactive | inactive | inactive |
| Cc1cc(NCCCOc2ccc(Cl)cc2)nc(NCc2ccccc2)n1 | 20% | 45% | 0% | 95% (active) | inactive | inactive | inactive | inactive |
| COc1ccc2ncc(F)c(CCN3C[C@H](CNCc4ccccc4)[C@H](O)C3)c2n1 | 22% | 19% | 8% | 89% (active) | inactive | inactive | inactive | inactive |
| CC(C)Oc1ccc(CCCON2C(N)=NC(N)=NC2(C)C)cc1 | 94% (active) | 66% (active) | 0% | 96% (active) | inactive | inactive | inactive | inactive |
| COc1ccccc1C(=O)C1CCCN(C(=O)c2ccccc2C(F)(F)F)C1 (stereo not given) | 84% (active) | -9% | -4% | 91% (active) | inactive | inactive | inactive | inactive |
| Clc1ccc2c(NCc3ccccn3)ccnc2c1 | 99% (active) | 0% | -4% | 99% (active) | inactive | inactive | inactive | inactive |
| CN(C)CCC1CCN(CCS(=O)(=O)c2cccc(Nc3ccc(-c4ccsc4)cn3)c2)CC1 | 6% | 49% | 0% | 97% (active) | inactive | inactive | inactive | inactive |
| CCN1CCC(N(Cc2ccc(-c3ccc(C(F)(F)F)cc3)cc2)C(=O)Cn2c(CCc3cccc(F)c3F)cc(=O)c3c2CCCC3)CC1 | 96% (active) | 55% (active) | 0% | 100% (active) | inactive | inactive | inactive | inactive |
| CCN(CC)CCN(Cc1ccc(-c2ccc(C(F)(F)F)s2)cc1)C(=O)Cn1c(CCc2cccc(F)c2F)nc(=O)c2ccccc21 | 31% | 43% | 3% | 94% (active) | inactive | inactive | inactive | inactive |
| O=C(Cc1cnc[nH]1)Nc1cccc(-c2ccc(-c3nc4ccc(F)cc4[nH]3)cc2)c1 | 84% (active) | 4% | -7% | 100% (active) | inactive | inactive | inactive | inactive |
| O=C(Nc1ccc2nc3n(c(=O)c2c1)CCCCC3)C(=O)N1CCN(c2ccc(F)cc2)CC1 | 86% (active) | 10% | -1% | 93% (active) | inactive | inactive | inactive | inactive |
| COc1ccc(-c2ccc(NC(=O)c3cccc(Cl)c3)cc2)cc1CN1CCN(C)CC1 | 33% | 42% | -2% | 90% (active) | inactive | inactive | inactive | inactive |
| COc1ccc2nccc([C@@H](O)CN3CCC(NCCc4c[nH]c5ccccc45)CC3)c2c1 | 77% (active) | 0% | -7% | 98% (active) | inactive | inactive | inactive | inactive |
| CCOc1c(Br)cc(Cl)cc1CNCCCNc1nc2ccccc2[nH]1 | 3% | 27% | -2% | 98% (active) | inactive | inactive | inactive | inactive |
| CC1CN(C(=O)c2sc3ccccc3c2Cl)CC(C)O1 (stereo not given) | 98% (active) | -5% | 3% | 101% (active) | inactive | inactive | inactive | inactive |
| CCCCCN1CCC(CNS(=O)(=O)c2ccc(C(=O)Nc3cccc(C(F)(F)F)c3)cc2)CC1 | 13% | 13% | -7% | 98% (active) | inactive | inactive | inactive | inactive |
| CCn1c2ccccc2c2cc(Cc3cnc(N)nc3N)ccc21 | -2% | 28% | 5% | 94% (active) | inactive | inactive | inactive | inactive |
